Measured values reported in PubChem BioAssay.
For some of these results: Results with a measured potency or affinity are listed apart. The list shows a part of the results. Active and inactive are the calls of the source.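 Rule for the calls, unless noted: active = compound raising the membrane signal above positive-control mean plus 3 SD in both repeats, and a primary screen hit; inactive = the rest.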

Experiments:
[1] = system: TRPC4 beta (transient receptor potential cation channel C4), mouse; assay: activators of mouse TRPC4 channel, confirmation, cell-based, Fluo4 calcium, HEK293 TRPC4beta/mu-opioid, duplicates, 10 µM (AID 2426;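 active = fluorescence ratio normalized to control raised more than 50% in primary screen plus both repeat runs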); details: Fluo4 calcium fluorescence, at 10 µM; hits give high values
[2] = system: transient receptor potential cation channel C4 beta (TRPC4), mouse; assay: activators of mouse TRPC4 channel, confirmation, cell-based, second round, Fluo4, HEK293 TRPC4beta/mu-opioid, 1 µM (AID 2461;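 active = primary screen active and over 50% activation in each of two duplicate runs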); details: Fluo4 calcium fluorescence, at 1 µM; hits give high values
[3] = system: TRPC4 (transient receptor potential cation channel C4 beta), mouse; assay: positive allosteric modulators of mouse TRPC4, confirmation, cell-based, second round, Fluo-4, HEK293 TRPC4beta/mu-opioid, 1 µM (AID 2554;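 active = primary screen hit whose fluorescence ratio, in both repeats, exceeds the weak agonist control mean by 3 SD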); details: DAMGO EC20, Fluo-4 calcium flux, at 1 µM; hits give high values
[4] = system: TRPC4 beta (transient receptor potential cation channel C4), mouse; assay: positive allosteric modulators of mouse TRPC4, confirmation, cell-based, Fluo-4, HEK293 TRPC4beta/mu-opioid (AID 2555;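 active = primary screen hit whose calcium fluorescence ratio, in both repeats, exceeds the weak agonist control mean by 3 SD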); details: DAMGO EC20, Fluo-4 calcium flux, at 10 µM; hits give high values
[5] = molecular target: Short transient receptor potential channel 4 (Mus musculus) (UniProt Q9QUQ5); assay: inhibitors of mouse TRPC4 channel, confirmation, cell-based, Fluo4, HEK293 TRPC4beta/mu-opioid (AID 2636;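 active = calcium signal cut by more than 3 SD below the full-agonist control yet still positive, in both repeats and the earlier primary screen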); details: DAMGO, Fluo4 calcium flux, at 10 µM; hits give high values
[6] = molecular target: Short transient receptor potential channel 4 (Mus musculus) (UniProt Q9QUQ5); assay: inhibitors of mouse TRPC4 channel, confirmation, cell-based, second round, Fluo4, HEK293 TRPC4beta/mu-opioid, 1 µM (AID 2637;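 active = calcium signal ratio cut to more than 3 SD under the fully stimulated control mean yet still positive, in both repeats and the primary screen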); details: Fluo4 calcium flux, DAMGO, at 1 µM; hits give high values
[7] = molecular target: Short transient receptor potential channel 4 (Mus musculus) (UniProt Q9QUQ5); assay: mouse TRPC4 channel activators, dose response, cell-based, HEK293 TRPC4/mu-opioid, Fluo-4 calcium (AID 434937;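 active = primary screen activator hit with a dose response curve and TRPC4 channel activation at any tested dose; inactive = no activation, no dose response, or not a primary hit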)
[8] = molecular target: Short transient receptor potential channel 4 (Mus musculus) (UniProt Q9QUQ5); assay: TRPC4 positive allosteric modulators, dose response, cell-based, HEK293 TRPC4/mu-opioid, Fluo-4 calcium, EC20 DAMGO (AID 434941;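 active = earlier screen potentiator hit that boosts the TRPC4 ion channel at some dose, with a dose response; inactive = no potentiation, no dose response, or not a prior hit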;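 note: calcium entry triggered by an EC20 dose of DAMGO at the co-expressed mu-opioid receptor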)
[9] = molecular target: Short transient receptor potential channel 4 (Mus musculus) (UniProt Q9QUQ5); assay: mouse TRPC4 channel inhibitors, dose response, cell-based, HEK293 TRPC4/mu-opioid, Fluo-4 calcium (AID 434942;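 active = primary screen inhibitor hit that blocks the TRPC4 channel at some tested dose, yielding a dose curve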)
[10] = molecular target: Short transient receptor potential channel 6 (Mus musculus) (UniProt Q61143); assay: inhibition of mouse TRPC6 channel, confirmation, selectivity assay for TRPC4 inhibitor project, cell-based, HEK293, membrane potential dye, duplicate (AID 434948;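 active = active in primary screen and both duplicates, each dropping signal beyond three positive-control SD with fluorescence still positive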); details: HEK293 TRPC6, membrane potential dye fluorescence, at 10 µM; inhibition: hits give high values, stimulated with maximal-effect acetylcholine unless noted; outcome: stimulated with maximal-effect acetylcholine unless noted
[11] = molecular target: Short transient receptor potential channel 6 (Mus musculus) (UniProt Q61143); assay: activation of mouse TRPC6 channel, confirmation, selectivity assay for TRPC4 activator project, cell-based, HEK293, membrane potential dye, duplicate (AID 434950;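 active = membrane potential signal rise above negative control mean plus 3 SD in both duplicates, also active in the earlier TRPC4 screen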;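 for activation: 0% = buffer only wells and 100% = acetylcholine maximal-effect wells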); details: HEK293 TRPC6, membrane potential fluorescence, at 10 µM; hits give high values
[12] = molecular target: Short transient receptor potential channel 6 (Mus musculus) (UniProt Q61143); assay: TRPC6 potentiation by TRPC4 potentiator hits, confirmation, selectivity assay for TRPC4 potentiator project, HEK293 cells, membrane potential dye, duplicate (AID 434952); details: HEK293 TRPC6, membrane potential dye fluorescence, at 10 µM; maximal acetylcholine added after compound unless noted
[13] = molecular target: Short transient receptor potential channel 4 (Mus musculus) (UniProt Q9QUQ5); assay: calcium flux activators in TRPC4/5HT1a cells, counter-screen for TRPC4 activator project, cell-based, second counter screen, HEK293 TRPC4/5HT1a, Fluo-4 (AID 434977;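 active = calcium signal rise above buffer-control mean plus 5 SD in both duplicates, and also a hit in the primary screen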); details: Fluo-4 calcium flux, at 10 µM; hits give high values
[14] = calcium flux inhibitors in TRPC4/5HT1a cells, confirmation, counter-screen for TRPC4 inhibitor project, cell-based, second counter screen, HEK293 TRPC4/5HT1a, Fluo-4 (AID 434978;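 active = primary screen active whose calcium signal fell more than 3 SD beyond the full-serotonin control mean in both duplicate plates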;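 for outcome: serotonin given first at submaximal then at maximal dose after compound preincubation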); details: Fluo-4 calcium flux, at 10 µM; inhibition: hits give high values, serotonin added to trigger calcium flux unless noted; outcome: serotonin added to trigger calcium flux unless noted
[15] = system: TRPC4 (mouse), co-expressed with 5HT1a in HEK293; assay: calcium flux potentiators in TRPC4/5HT1a cells, confirmation, counter-screen for TRPC4 potentiator project, cell-based, second counter screen, HEK293 TRPC4/5HT1a, Fluo-4 (AID 434979;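 active = signal rise over 3 SD above mean of control wells given weak agonist, in both repeats and first screen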); details: Fluo-4 calcium flux, at 10 µM; outcome: serotonin added at its EC20 dose unless noted; potentiation: hits give high values, serotonin added at its EC20 dose unless noted
[16] = calcium flux activation in mu-opioid HEK293 cells, confirmation, counter-screen for TRPC4 activator project, cell-based, HEK293 mu-opioid receptor line (AID 449723;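 active = hit in primary screen, with calcium signal over 5 SD above buffer well mean in both duplicates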;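 note: counter screen cells carry the mu-opioid receptor alone and lack TRPC4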); details: Fluo-4 calcium fluorescence, at 10 µM; hits give high values
[17] = calcium flux enhancement in mu-opioid HEK293 cells, confirmation, counter-screen for TRPC4 allosteric potentiator project, cell-based, HEK293 mu-opioid receptor line (AID 449724;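 active = calcium signal rise more than 3 SD above the low-dose agonist control mean, in both duplicate plates and the primary screen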); details: Fluo-4 calcium flux, at 10 µM; compound added before EC20 DAMGO stimulus unless noted
[18] = molecular target: Inward rectifier potassium channel 2 (Mus musculus) (UniProt P35561); assay: mouse Kir2.1 channel blockers, retest, confirmation, cell-based, FluxOR thallium flux, duplicate (AID 2032;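 active = Primary-screen hit whose thallium flux fell at least 3 control SD below untreated wells in both duplicates, with normal baseline fluorescence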); details: Kir2.1-expressing cells, FluxOR thallium flux fluorescence, at 10 µM; hits give low values
[19] = nonspecific thallium flux effects in parental HEK293 cells, confirmation, counter-screen for Kir2.1 inhibitor project, cell-based, FluxOR thallium flux, duplicate, single concentration (AID 2105;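 active = dye signal at least 3 control SD above or below untreated wells in both duplicates, raw fluorescence within 3, either direction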); details: FluxOR thallium flux fluorescence, at 10 µM; 0% = unstimulated blank wells

Short transient receptor potential channel 6 (Mus musculus), sequence (Q61143 whole entry, looked up): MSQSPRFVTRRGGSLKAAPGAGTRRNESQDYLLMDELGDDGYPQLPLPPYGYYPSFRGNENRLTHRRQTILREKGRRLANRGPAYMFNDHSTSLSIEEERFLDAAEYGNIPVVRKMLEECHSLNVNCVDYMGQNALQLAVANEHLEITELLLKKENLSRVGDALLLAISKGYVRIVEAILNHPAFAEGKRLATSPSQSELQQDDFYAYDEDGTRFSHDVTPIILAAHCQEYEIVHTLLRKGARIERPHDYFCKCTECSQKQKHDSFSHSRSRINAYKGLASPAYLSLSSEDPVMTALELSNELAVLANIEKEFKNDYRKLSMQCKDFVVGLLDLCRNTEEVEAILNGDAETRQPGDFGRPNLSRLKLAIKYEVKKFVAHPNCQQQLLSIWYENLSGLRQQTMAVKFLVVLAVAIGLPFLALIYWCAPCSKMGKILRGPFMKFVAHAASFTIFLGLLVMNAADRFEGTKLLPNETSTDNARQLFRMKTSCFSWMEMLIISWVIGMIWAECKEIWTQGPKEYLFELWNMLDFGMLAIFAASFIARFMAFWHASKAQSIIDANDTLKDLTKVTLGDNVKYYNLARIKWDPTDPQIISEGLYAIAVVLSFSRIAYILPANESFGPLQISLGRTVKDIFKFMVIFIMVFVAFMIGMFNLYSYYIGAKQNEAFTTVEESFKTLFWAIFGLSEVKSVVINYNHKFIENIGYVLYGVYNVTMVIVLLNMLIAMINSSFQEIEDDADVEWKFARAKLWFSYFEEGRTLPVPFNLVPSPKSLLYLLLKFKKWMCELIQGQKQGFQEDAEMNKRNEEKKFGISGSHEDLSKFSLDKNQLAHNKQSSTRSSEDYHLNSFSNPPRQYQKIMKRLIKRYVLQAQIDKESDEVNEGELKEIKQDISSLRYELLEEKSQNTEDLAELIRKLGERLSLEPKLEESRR
Short transient receptor potential channel 4 (Mus musculus), sequence (Q9QUQ5 whole entry, looked up): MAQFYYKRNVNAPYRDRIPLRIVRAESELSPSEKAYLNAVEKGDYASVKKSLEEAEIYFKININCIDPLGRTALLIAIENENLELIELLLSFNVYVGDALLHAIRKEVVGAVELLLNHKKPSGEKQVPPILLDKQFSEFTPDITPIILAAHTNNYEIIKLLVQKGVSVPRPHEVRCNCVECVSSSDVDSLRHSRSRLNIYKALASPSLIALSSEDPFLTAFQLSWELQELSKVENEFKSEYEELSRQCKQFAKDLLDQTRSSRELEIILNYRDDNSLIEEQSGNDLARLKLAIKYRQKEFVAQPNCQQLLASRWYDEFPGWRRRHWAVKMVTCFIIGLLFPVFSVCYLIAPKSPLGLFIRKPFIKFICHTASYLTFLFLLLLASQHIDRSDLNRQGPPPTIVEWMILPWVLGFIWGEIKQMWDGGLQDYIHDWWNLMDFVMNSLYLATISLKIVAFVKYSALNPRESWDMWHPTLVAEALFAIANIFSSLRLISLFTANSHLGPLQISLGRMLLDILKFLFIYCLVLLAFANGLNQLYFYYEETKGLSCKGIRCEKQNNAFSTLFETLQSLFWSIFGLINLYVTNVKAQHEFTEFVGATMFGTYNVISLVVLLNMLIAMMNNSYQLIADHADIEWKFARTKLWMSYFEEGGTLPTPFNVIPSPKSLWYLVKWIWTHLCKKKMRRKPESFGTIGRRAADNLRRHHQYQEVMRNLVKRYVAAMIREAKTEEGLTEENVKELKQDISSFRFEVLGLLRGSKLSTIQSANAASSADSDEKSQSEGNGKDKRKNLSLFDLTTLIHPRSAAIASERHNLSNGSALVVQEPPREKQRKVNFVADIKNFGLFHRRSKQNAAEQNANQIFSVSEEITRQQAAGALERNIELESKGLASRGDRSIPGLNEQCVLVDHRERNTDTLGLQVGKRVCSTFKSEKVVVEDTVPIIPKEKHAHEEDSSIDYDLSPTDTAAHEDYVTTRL
Inward rectifier potassium channel 2 (Mus musculus), sequence (P35561 whole entry, looked up): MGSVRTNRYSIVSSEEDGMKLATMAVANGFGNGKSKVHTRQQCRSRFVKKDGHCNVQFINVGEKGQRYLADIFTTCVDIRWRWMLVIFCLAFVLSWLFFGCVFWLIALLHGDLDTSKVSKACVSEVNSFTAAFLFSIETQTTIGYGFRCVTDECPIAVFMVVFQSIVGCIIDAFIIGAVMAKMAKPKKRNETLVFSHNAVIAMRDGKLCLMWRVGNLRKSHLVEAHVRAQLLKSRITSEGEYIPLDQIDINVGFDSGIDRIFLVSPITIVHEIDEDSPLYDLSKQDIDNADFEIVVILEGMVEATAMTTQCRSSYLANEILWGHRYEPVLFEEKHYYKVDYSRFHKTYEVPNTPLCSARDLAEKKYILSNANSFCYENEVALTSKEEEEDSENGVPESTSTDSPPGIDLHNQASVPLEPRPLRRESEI

c1ccc2nc(OCCN3CC3)ccc2c1
inactive: outcome [1] | outcome [2] | outcome [3] | outcome [5] | outcome [6] | outcome [7] | outcome [8] | outcome [9] | outcome [10] | outcome [11] | outcome [12] | outcome [13] | outcome [14] | outcome [16] | outcome [17]
active: potentiation [4] 17% | potentiation [15] 16.5%

CN(C)CCn1cnc2ccccc21
active: potentiation [15] 19.9%
inactive: outcome [1] | outcome [2] | outcome [3] | outcome [4] | outcome [5] | outcome [6] | outcome [7] | outcome [8] | outcome [9] | outcome [10] | outcome [11] | outcome [12] | outcome [13] | outcome [14] | outcome [16] | outcome [17]

CCN1CCN(c2cc(N3CCCC3)c([N+](=O)[O-])cc2F)CC1
inactive: outcome [1] | outcome [2] | outcome [5] | outcome [6] | outcome [7] | outcome [8] | outcome [9] | outcome [10] | outcome [11] | outcome [12] | outcome [13] | outcome [14] | outcome [16] | outcome [17]
active: potentiation [3] 31% | potentiation [4] 11% | potentiation [15] 17.9%

CC(Cc1ccccc1Sc1ccccc1)N(C)C (stereo not drawn)
inactive: outcome [1] | outcome [2] | outcome [3] | outcome [4] | outcome [5] | outcome [6] | outcome [7] | outcome [8] | outcome [9] | outcome [10] | outcome [11] | outcome [12] | outcome [13] | outcome [14] | outcome [15] | outcome [16] | outcome [17]

C=CCOC(=O)C1=C(C)OC(N)=C(C#N)[C@@]12C(=O)N(CC(N)=O)c1ccccc12
inactive: outcome [1] | outcome [2] | outcome [3] | outcome [5] | outcome [6] | outcome [7] | outcome [8] | outcome [9] | outcome [10] | outcome [11] | outcome [12] | outcome [13] | outcome [14] | outcome [16] | outcome [17]
active: potentiation [4] 26% | potentiation [15] 7.13%

CCCCN1C(=O)NC(=O)C2(Cc3c(nc4c(C)cccn4c3=O)N3CCc4ccccc4C32)C1=O (stereo not drawn)
active: potentiation [4] 23% | potentiation [15] 37.1% [hits give high values]
inactive: outcome [1] | outcome [2] | outcome [3] | outcome [5] | outcome [6] | outcome [7] | outcome [8] | outcome [9] | outcome [10] inactive [setting not given] | outcome [11] | outcome [12] inactive [setting not given] | outcome [13] | outcome [14] inactive [setting not given] | outcome [16] | outcome [17] inactive [setting not given]

COc1cc(-n2c(=S)[nH]c3ccc(C)cc3c2=O)c(Cl)cc1Cl
inactive: outcome [18] | outcome [19]

CC(Cc1ccccc1)NCC(=O)Nc1cc(N(C)C)nc2ccccc12 (stereo not drawn)
active: inhibition [5] 82% | inhibition [14] 46%
inactive: outcome [1] | outcome [2] | outcome [3] | outcome [4] | outcome [6] | outcome [7] | outcome [8] | outcome [9] | outcome [10] | outcome [11] | outcome [12] | outcome [13] | outcome [15] | outcome [16] | outcome [17]

Nc1c([N+](=O)[O-])cc(F)c(N2CCNCC2)c1Br
inactive: outcome [1] | outcome [2] | outcome [3] | outcome [4] | outcome [5] | outcome [6] | outcome [7] | outcome [8] | outcome [9] | outcome [10] | outcome [11] | outcome [12] | outcome [13] | outcome [14] | outcome [16] | outcome [17]
active: potentiation [15] 22.5%

CCN1CC2C3CCC(C)(O3)C2C1 (stereo not drawn)
inactive: outcome [1] | outcome [2] | outcome [3] | outcome [4] | outcome [5] | outcome [6] | outcome [7] | outcome [8] | outcome [9] | outcome [10] | outcome [11] | outcome [12] | outcome [13] | outcome [14] | outcome [15] | outcome [16] | outcome [17]

C#CCN1C(=O)C2(C(C#N)=C(N)OC(C)=C2C(=O)OCc2ccccc2)c2ccccc21 (stereo not drawn)
active: potentiation [4] 11% | potentiation [15] 28.9%
inactive: outcome [1] | outcome [2] | outcome [3] | outcome [5] | outcome [6] | outcome [7] | outcome [8] | outcome [9] | outcome [10] | outcome [11] | outcome [12] | outcome [13] | outcome [14] | outcome [16] | outcome [17]

CCC1=Nc2cc(C(=O)N3CCC4(CC3)OCCO4)ccc2Sc2ccc(Br)cc21
inactive: outcome [1] | outcome [2] | outcome [3] | outcome [4] | outcome [5] | outcome [6] | outcome [7] | outcome [8] | outcome [9] | outcome [10] inactive [setting not given] | outcome [11] | outcome [12] inactive [setting not given] | outcome [13] | outcome [14] inactive [setting not given] | outcome [15] inactive [setting not given] | outcome [16] | outcome [17] inactive [setting not given]

Clc1ccc2c(c1)C(c1ccccc1Cl)=NCc1nnc(N3CCN(CCOc4ccccc4)CC3)n1-2
inactive: outcome [1] | outcome [2] | outcome [3] | outcome [5] | outcome [6] | outcome [7] | outcome [8] | outcome [9] | outcome [10] | outcome [11] | outcome [12] | outcome [13] | outcome [14] | outcome [16] | outcome [17]
active: potentiation [4] 9% | potentiation [15] 13.8%

COC(=O)C1=C(c2cc3ccccc3s2)C[C@@H]2CC[C@H]1N2C(=O)NCCO
active: activation [11] 27%
inactive: outcome [1] | outcome [2] | outcome [3] | outcome [4] | outcome [5] | outcome [6] | outcome [7] | outcome [8] | outcome [9] | outcome [10] | outcome [12] | outcome [13] | outcome [14] | outcome [15] | outcome [16] | outcome [17]
